Measurements taken from PubChem BioAssay AID602429 (Sanford-Burnham Center for Chemical Genomics, 2012).
Out of some 360,000 compounds screened, about 1,200 (0.33%) were called active. The sample holds actives, similar compounds and a random draw of the others, so the mix is not that of the screen. Values without a mark were called inactive. Cut-off read from the data, not from the text of the source: active = inhibition above about 37%; inactive = the rest.

molecular target: Small ubiquitin-related modifier 1 (Homo sapiens) (UniProt P63165); experiment: SUMO1 binding to interaction partners, disruption – biochemical, uHTS, primary screen (AID 602429); conditions: SUMO1 binding to a labelled peptide, TR-FRET, 1 h; at 20 µM; hits give high values
Sequence (P63165 whole entry, looked up): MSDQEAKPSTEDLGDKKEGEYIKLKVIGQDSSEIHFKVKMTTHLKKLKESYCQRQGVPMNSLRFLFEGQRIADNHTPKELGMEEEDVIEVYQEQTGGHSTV

SMILES | inhibition
O=C(CNC(=O)[C@@H]1Cc2ccccc2CN1)NC1CCCCC1 | 3.02%
COc1ccc(NC(=S)N2CCC(NC(=O)c3cccc(F)c3)CC2)cc1 | 4.71%
COc1ccc(-c2nnc(SC(=O)N3c4ccccc4Sc4ccccc43)o2)cc1 | -3.37%
COCCNC(=O)c1ccc2nc(Cc3ccc(OC)c(OC)c3)oc2c1 | 0.593%
Cc1ccc2[nH]c3c(=O)n(Cc4ccccn4)cnc3c2c1 | 2.63%
O=C(Cc1ccsc1)N1CCN(S(=O)(=O)c2cc(C(F)(F)F)cc(C(F)(F)F)c2)CC1 | 32.3%
O=C(c1cccs1)N1CCC(c2nc3ccccc3s2)CC1 | -0.383%
COc1ccccc1NC(=O)C1=C(C)Nc2nnnn2C1c1cccc(Br)c1 (stereo unspecified) | 43.5% (active)
COc1ccc2c(C)c(CCC(=O)NC3CC3)c(=O)oc2c1C | 1.06%
O=C(COc1coc(CN2CCN(c3ccccc3)CC2)cc1=O)Nc1ccccc1F | 0.279%
CCCC(C(=O)n1nc(C)cc1C)C(NS(=O)(=O)c1ccc(C)cc1)c1ccccc1 (stereo unspecified) | -1.84%
CC(=O)NN=C(C)c1ccc(NC(=O)C2CC2)cc1 | -0.643%
O=C(Cn1nnc(-c2ccccc2)n1)N/N=C/c1ccc(-c2ccc(Cl)cc2)o1 | 7.31%
CC(=O)c1c(C)[nH]c(C(=O)COC(=O)c2cccc(S(=O)(=O)N(C)c3ccccc3)c2)c1C | 0.686%
COc1ccccc1NC(=O)C1=C(C)Nc2nc3ccccc3n2C1c1cccs1 (stereo unspecified) | -1.24%
O=S(=O)(c1ccccc1)N1CN(Cc2ccc(F)cc2)c2nc3ccccc3nc21 | -3.38%
Cn1c(N)c(C(=O)COC(=O)/C=C/c2ccc(OC(F)F)cc2)c(=O)n(C)c1=O | -2.46%
O=c1[nH]c2ccccc2s1 | 0.972%
O=c1ccc2c(-c3ccccc3S(=O)(=O)O)c3ccc(O)c(O)c3oc-2c1O | 48.2% (active)
Cc1cc(C)cc(OCC(=O)Nc2cc(NC(=O)COc3cc(C)cc(C)c3)cc(C(=O)O)c2)c1 | 13.4%
Cn1ccc(=Nc2ccc(NC(=O)c3ccc(N=c4ccn(C)c5ccc([N+](=O)[O-])cc45)cc3)cc2)cc1 | 78.6% (active)
CCOc1cc(-c2conc2N)cc(OCC)c1OCC | 1.02%
COc1ccc2[nH]c3c(C)c4cc[n+](C)cc4c(C)c3c2c1 | 61.3% (active)
O=C(c1ccc2c(c1)OCCO2)C1CCN(S(=O)(=O)c2cccc(F)c2)CC1 | -0.625%
COc1cccc(NC(=O)C(Sc2nc3ccccc3c(=O)n2CC(C)C)c2ccccc2)c1 (stereo unspecified) | 1.55%
COc1ccc2[nH]c(=O)c(-c3noc(-c4ccc(F)cc4)n3)cc2c1 | 64% (active)
